Assay outcomes: PubChem BioAssay, National Center for Advancing Translational Sciences (NCATS)
GLS inh – glutaminase GLS (human) inhibition. O94925. GLS enzymatic activity, qHTS titration. actives 0.21% (n = 410,000). AID 624170. Potency, µM (titrated, usually from 45.5 µM), actives largely listed as inhibitors
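Glutamate formation by hKGA was monitored fluorometrically using coupled glutamate oxidase, HRP and Amplex Red. Substrate was added as 1 mM L-glutamine solution; incubation was 30 min at RT after an initial read.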
POLB inh – blocks human DNA polymerase beta activity; Pol beta primer extension/strand displacement, fluorescence kinetic; P06746; actives 1.3% (n = 340,000); AID 485314; Potency, µM (doses to about 114 µM), actives largely listed as inhibitors
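Reaction started by 50 nM substrate onto compound-treated Pol beta (10 nM, 15 min preincubation, room temperature); plates read at 0 min and 10 min. Normalized concentration-effect data fitted by four-parameter Hill equation.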
APE1 inh – blocks human APE1 abasic DNA cleavage; recombinant APE1, TAMRA/BHQ-2 abasic DNA cleavage fluorescence; P27695; Potency, µM (doses to about 65.8 µM), most hits filed as inhibitors; actives 0.35% (n = 350,000); also: nearly all actives have a fitted effect of over 55% in size
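Activity was derived from the fluorescence gain between first and third kinetic reads (60 s intervals, ex 525/em 598 nm) after 50 nM THF-abasic TAMRA/BHQ-2 duplex was added to 0.75 nM APE1 preincubated 15 min with compound.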
POLK inh – blocks human DNA polymerase kappa activity; Q9UBT6; purified Pol kappa, fluorescent DNA synthesis assay, 10 min; Potency, µM (series often up to 107 µM), actives largely listed as inhibitors; actives 0.53% (n = 400,000); AID 588579
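10 nM Pol kappa preincubated 15 min at room temperature with compounds, then reaction started with substrate at 50 nM final. Fluorescence read kinetically at 0 and 10 min; buffer-only wells served as negative control.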
Pol iota inh – blocks human DNA polymerase iota activity; Q9UNA4; Pol iota fluorescent replication assay, 10 min; Potency, µM (doses to about 115 µM), hits mostly inhibitors; actives 1% (n = 390,000)
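Pol iota at 10 nM preincubated 15 min with compounds at room temperature; reaction started with fluorescent substrate, 50 nM final. Fluorescence read kinetically at 0 and 10 min; buffer-only wells as negative control.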
POLH inh – inhibitors of human DNA polymerase eta. actives 1.2% (n = 390,000). Q9Y253. AID 588591. Potency, µM (doses to about 114 µM), hits mostly inhibitors. recombinant Pol eta, fluorescent DNA replication assay
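Pol eta at 10 nM preincubated with compounds 15 min at room temperature; reaction started with fluorescent substrate (50 nM final) and read kinetically at 0 and 10 min.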
Large screens that a line does not name were inactive. Shown are actives, neighbours in structure and some others; about 2.4% of the full set was active somewhere. Calls follow the shape of the dose curve; as a rule, active = well fitted curve in the direction sought with a large enough effect; inconclusive = small, poorly fitted or top-dose-only effect, or another doubt; inactive = no such curve, though single readings can be large; an effect the other way counts as inactive or inconclusive.

CC(C)CC(NC(=O)OC(C)(C)C)c1cn([C@@H](Cc2ccc(O)cc2)C(=O)N2CCN(C(=O)OC(C)(C)C)CC2)nn1 (stereo partly specified)	POLB inh 35µM
CCCCn1c(NC(=O)CC)c(C#N)c2nc3ccccc3nc21	none
COc1ccc(N2CCC(CNC(=S)Nc3cccc(OC)c3)C2)cc1 (stereo unspecified)	none (no result: GLS inh, POLK inh, Pol iota inh, POLH inh)
Nc1ccc2c(=O)[nH][nH]c(=O)c2c1	none (no result: POLB inh, APE1 inh)
COc1ccc(CCN(C)C(=O)COC(=O)/C=C/c2ccc(C)o2)cc1OC	POLK inh inconclusive, Pol iota inh 50µM, POLH inh inconclusive (no result: POLB inh)
NC(=O)c1ccc2c(c1)OCCO2	none
CCC1=NN2C(=N)/C(=C\c3cccn3-c3ccc(Cl)cc3)C(=O)N=C2S1	POLB inh 28.2µM, Pol iota inh inconclusive, POLH inh inconclusive
Cc1ccc2c(CC(=O)NNC(=O)c3ccncc3)coc2c1	Pol iota inh inconclusive, POLH inh 39.8µM (no result: POLB inh)
COc1cc(SC)ccc1C(=O)Nc1ccc2c(c1)CCC2	none
Cc1cc(=O)n2c(c1C#N)SC1CCCCC12O (stereo unspecified)	none
O=C(NCCc1ccc(F)cc1)c1ccc(Cl)c(S(=O)(=O)N2CCOCC2)c1	APE1 inh inconclusive, Pol iota inh inconclusive, POLH inh 44.7µM (no result: POLB inh)
CC[n+]1ccc(/C=C/c2ccc(N(C)C)cc2)c2ccccc21	POLB inh 45µM, POLK inh inconclusive, POLH inh inconclusive
CC(NC(=O)COC(=O)c1ccc([N+](=O)[O-])o1)c1ccccc1 (stereo unspecified)	Pol iota inh inconclusive, POLH inh 89.1µM (no result: POLB inh)
C/C(=N\NC(=O)c1nnn(-c2nonc2N)c1CN(C)C)c1ccco1	none
CN(C)c1ccc(/C=C2\SC(=O)N(CCc3nnc(N)s3)C2=O)cc1	POLB inh inconclusive, Pol iota inh 50µM
CCOc1ccc(C(=O)NC2C(=O)N3C(C(=O)O)=C(COC(C)=O)CSC23)cc1OCC (stereo unspecified)	Pol iota inh 25µM, POLH inh 20µM (no result: POLB inh)
O=C(Nc1ccc(Br)cc1Br)c1cccc2c1C(=O)N(C1CCCCC1)C2	none
O=C(NCCC1=CCCCC1)c1ccc2c(c1)N(Cc1cccc(Cl)c1)C(=O)c1ccccc1S2=O (stereo unspecified)	none (no result: APE1 inh)
CCCn1nc(NS(=O)(=O)c2cccc3nonc23)c2cc3ccccc3nc21	none
CN(C)/C=C/C(=O)c1ccc(-c2ccc(Cl)cc2Cl)o1	POLB inh 32µM, APE1 inh inconclusive
CCOCCc1nn2c(=O)cc(COC(=O)c3cccc(C)c3)nc2s1	none (no result: APE1 inh)
Cc1cccc(N(Cc2cc(=O)[nH]c3ccccc23)C(=O)CCl)c1	POLB inh inconclusive, Pol iota inh inconclusive, POLH inh 45µM
COC(=O)c1c(C)cc(O)cc1O	none (no result: POLB inh)
CN(C)CCOc1ncnc2c1oc1ccccc12	none
C#CCOCCOCCOCCNc1nc(N2CCN(C(=O)Cn3cc(CCCN=C(N)N)nn3)CC2)nc(N2CCN(C(=O)[C@H]([C@@H](C)CC)n3cc(CCC(=O)O)nn3)CC2)n1	Pol iota inh 89µM
CCOC(=O)C1CCN(C(=O)CN2C(=O)NC3(CCCCC3)C2=O)CC1	none (no result: POLB inh)
CN(C)C(CNS(=O)(=O)c1cc([N+](=O)[O-])ccc1Cl)c1ccco1 (stereo unspecified)	Pol iota inh inconclusive, POLH inh 50.1µM (no result: POLB inh)
CCOc1ccc2nc(SCC(=O)c3ccc(O)cc3O)sc2c1	POLB inh 35.5µM, POLK inh inconclusive, Pol iota inh inconclusive, POLH inh inconclusive
COc1ccccc1NC(=O)C1=C(C)Nc2ncnn2C1c1ccccn1 (stereo unspecified)	none (no result: APE1 inh)
COc1cc(C2NC(=O)C(C#N)=C(S)N2c2ccccc2)ccc1OC(C)C (stereo unspecified)	Pol iota inh 28µM
O=C(Cc1cccs1)Nc1nnc(SCC(=O)NC2CCCCC2)s1	POLB inh inconclusive, Pol iota inh inconclusive, POLH inh inconclusive
O=C(Cc1coc2cc3c(cc12)CCC3)OCc1cc(=O)n2c(n1)sc1ccccc12	POLB inh 10µM, APE1 inh inconclusive, POLK inh 89.1µM, Pol iota inh inconclusive, POLH inh 10µM
O=C(Cc1cc(=O)[nH][nH]1)N/N=C/C=C/c1ccccc1	Pol iota inh inconclusive, POLH inh 14µM
Cc1ccc(-c2ccc(CCC(=O)O)o2)cc1	none
O=C(CCS(=O)(=O)c1ccc(Br)cc1)NC1CCCCCC1	POLB inh inconclusive, POLH inh 25.1µM
COc1ccc(NC(=O)c2cccc(NC(=O)C(C)C)c2)c([N+](=O)[O-])c1	none
CSC1=NC=C(C#N)C2=NC(c3c(Cl)cccc3Cl)NN12 (stereo unspecified)	GLS inh 11µM (no result: POLB inh, APE1 inh, POLK inh, Pol iota inh, POLH inh)
COc1ccc(CN(Cc2ccccn2)C(=O)CN2C(=O)C(C)Oc3ccccc32)cc1 (stereo unspecified)	none
COc1cc(/C=N/NC(=S)NCCN2CCOCC2)cc(OC)c1O	GLS inh 3.98µM
CCOc1ccc(NC(=O)c2cc3nc(-c4ccc(OC)cc4)cc(C(F)(F)F)n3n2)cc1	none (no result: APE1 inh)
C/C(N)=C(/C#N)C(=O)COC(=O)c1cccc(C)c1O	POLB inh inconclusive
COc1cccc(-c2[nH]nc3c2C(c2ccoc2)C(C#N)=C(N)O3)c1 (stereo unspecified)	POLB inh 35µM, APE1 inh inconclusive, Pol iota inh inconclusive, POLH inh inconclusive
COc1cc(/C=N/NC(N)=S)ccc1OCC(=O)N1CCOCC1	none
Cc1sc2ncn(CC(=O)NCc3ccco3)c(=O)c2c1-c1ccc(F)cc1	POLB inh inconclusive, POLH inh 79µM
COc1cc(NS(=O)(=O)c2cc(NC(C)=O)ccc2OC)c(OC)cc1NC(=O)c1ccccc1	Pol iota inh inconclusive, POLH inh 45µM (no result: POLB inh, APE1 inh)
c1ccc2c(C3CCO3)cccc2c1 (stereo unspecified)	none (no result: POLB inh)
CC(/C=C1\SC(=S)N(CCCC(=O)Nc2ccc(C(=O)O)cc2)C1=O)=C\c1ccccc1	POLB inh inconclusive, Pol iota inh inconclusive, POLH inh 31.6µM
CCc1nc2c(OCc3ccc(C(F)(F)F)cc3)cccn2c1N(C)C(=O)C(C)C	none (no result: POLB inh, APE1 inh, POLK inh, Pol iota inh, POLH inh)
COc1ccc(-c2csc(/C(C#N)=C\c3ccc(O)c([N+](=O)[O-])c3)n2)cc1OC	none
O=C(CN1CCN(S(=O)(=O)c2ccc(F)cc2)CC1)c1ccc(O)c(O)c1	GLS inh inconclusive, APE1 inh 4µM
CCOC(=O)C1=C(CSc2nc(CC)c(C)cc2C#N)OC(N)=C(C#N)C1c1ccc(OC)cc1 (stereo unspecified)	Pol iota inh inconclusive
